The values below come from ChEMBL document CHEMBL4513216, “Probing the Open Global Health Chemical Diversity Library for Multistage-Active Starting Points for Next-Generation Antimalarials” (ACS Infect Dis, 2020).

The structures appear in SMILES notation. Screen size: about 69,000 compounds; about 8,600 (12%) showed an effect of 50% or more. For the sample, strong results were picked, then their nearest neighbours and some compounds at random.

For this test, the system named is Plasmodium berghei. In words: Screen against P. berghei liver stage (PbLuc), transformed with Luciferase, at 10uM. The format is functional, HepG2. The note with it: tested at 10 uM.
Turning to `NC(=O)c1ccnc(N2CCCC(CO)(Cc3ccccc3)C2)c1` (stereo not given), the INHIBITION is reported as 10.1%. With `O=C(c1ccoc1)N1CCC2(CC1)COC(COCc1ccccn1)C2` (stereo not given), the INHIBITION was 23.8%. As to `Cc1cc(C)n(Cc2ccc(-c3noc(C(=O)NC[C@@H](C)O)n3)cc2)n1`, the INHIBITION turned out to be -4.28%. Regarding `CC(C)c1cc(N2CCC(N(C)C)C2)n2nccc2n1` (stereo not given), the INHIBITION is listed as 53.9%. On to `CCc1nc(C2CCCN2C(=O)c2c[nH]c(C)n2)no1` (stereo not given), for which the INHIBITION stood at 26.1%.

With `CCc1nc(C2CCCN(C(=O)NC3CC3)C2)no1` (stereo not given), the INHIBITION was -81.1%.

Take `COc1ccc(OC)c(C(=O)N2C[C@@H]3CC[C@H]2CN(C)C3)c1`: the INHIBITION was 9.56%.

Regarding `CS(=O)(=O)CCN(CCc1cccc(F)c1)C1CC1`, the INHIBITION is 30.9%. `CC(C)(C)n1nnnc1CN(Cc1ccccc1)Cc1ccc(Cl)cc1`: the INHIBITION is 81.4%. Turning to `O=C(Cc1cccnc1)N1CCC(c2nnc(-c3ccccn3)o2)CC1`, the INHIBITION is reported as 1.5235%.

Consider `CN(Cc1ccccc1NCc1cscn1)C(=O)c1cccs1`, for which the INHIBITION is 20.6%. With `CNC(=O)Cc1ccc(NC(=O)NCC(C)c2ncc(C)s2)cc1` (stereo not given) the figure was 14.8%. As to `Cc1cnn(CC2CCCN2C(=O)c2csc(C3CC3)n2)c1` (stereo not given), the INHIBITION came out at -23.9%. With `O=C(Nc1cnccn1)[C@@H]1C[C@H]2OCC[C@H]2N(c2ncc(F)cn2)C1` the figure was 0.923%; with `Cc1nnc2n1CCN(C(=O)c1ccc(Cn3cccc3)cc1)C2`, -18.52%. As to `Cc1nc[nH]c1-c1nc2cc(S(=O)(=O)N3CCCC3)ccc2n1C`, the INHIBITION is 4.71%.

Regarding `CCC(CC)NCC(C)Oc1cccnc1` (stereo not given), the INHIBITION was found to be 54.6%.

`Cn1c(N)c2c(=O)n(C)c(-c3ccc(Cl)cc3)cc2c(C#N)c1=O`: the INHIBITION is listed as -26.3%. Regarding `O=C(NCC1(O)CCOCC1)c1ccn(-c2ccccc2F)n1`, the INHIBITION came out at -14.9%.

In the case of `CN(C)C[C@@H]1CN(C2CCN(c3ccc(Cl)cc3)CC2)C[C@@H]1CO`, the INHIBITION is on record as -86.5%. As to `c1csc(CN2CCC3(CCOCC3COCC3CC3)CC2)n1` (stereo not given), the INHIBITION is -18.2%. Regarding `CNS(=O)(=O)c1ccc(CN2CCCN(c3ccccc3)CC2)cc1`, the INHIBITION was 48.2%. As to `CCn1nnc2c1C(COCCN(C)C)CN(Cc1ccc(C)s1)C2` (stereo not given), the INHIBITION is reported as -22.1%. Then `Cn1ccc(C(=O)N2CCC3(CCN3c3ncccn3)C2)n1` (stereo not given), with 22.6%; and `C=C(C)COc1cccc(C(=O)N2CCC3(CC2)CN(C)CCN3C)c1`, with 46.1%; and `CS(=O)(=O)N1CCC(C(=O)NC(Cc2ccsc2)c2cccnc2)CC1` (stereo not given), with 47.1%. Consider `Cc1cnc(CNC(=O)NCc2cccnc2N(C)C)s1`, for which the INHIBITION amounted to 45.8%. Then `CCc1cnc2c(c1NCc1ccc(OC)cc1)c(=O)n(C)c(=O)n2C`, with 67.6%; and `Cc1nccn1CC1CCCN1S(=O)(=O)Cc1cccc(C#N)c1` (stereo not given), with 45.7%; and `CC(=O)N(CCc1nc(-c2cc(C(N)=O)co2)cs1)C(C)C`, with -49.3%. In the case of `O=C(COc1ccc(F)cc1)N1CCO[C@H]2[C@@H](OCC3CC3)CC[C@@H]21`, the INHIBITION is 59.3%.

As for `COc1ccc(C[C@H]2CN(Cc3ccoc3)CC[C@@H]2OC)cc1`, the INHIBITION is 58.3%. Then `CC(=O)N1CCO[C@@H]2CN(S(=O)(=O)c3ccc(F)cc3)CC[C@@H]2C1`, with 45.4%. `COc1ccc(C(NC(=O)NCc2nnc3n2CCC3)C2CC2)cc1` (stereo not given): the INHIBITION was determined as 50.4%.

As to `CCOc1ncccc1NC(=O)N1CCN(Cc2ccncc2)CC1`, the INHIBITION is listed as 18.75%. For `CCN(C)Cc1cccc(CNC(=O)NCCc2ccccn2)c1`, the INHIBITION was 51%.

Turning to `CNC(=O)[C@H]1C[C@@H]2CN(Cc3c(C)noc3C)C[C@@H]2N1C(C)=O`, the INHIBITION was found to be 22.2%. `O=C(CCN1CCOC(CNc2cccnn2)C1)NC1CCCCC1` (stereo not given): the INHIBITION is recorded as 9.64%.

As for `CCN1C(=O)C(C#N)=C(C)/C(=C/C2=Cc3ccccc3OC2)C1=O`, the INHIBITION is recorded as 51.7%. With `CN(C)[C@@H]1CCN(C(=O)Cc2cccs2)[C@H]1Cc1ccncc1`, the INHIBITION is reported as 74.2%. In the case of `Cc1noc([C@@H]2C[C@H]3OCC[C@H]3N(Cc3cc(C)c(C)o3)C2)n1`, the INHIBITION amounted to 57.9%. On to `Cn1nc(C(=O)N2CCCCCC2)cc1NC(=O)c1ccccc1`, for which the INHIBITION is on record as 26.4%. With `CNc1ncc(CN(C)C2CCN(C(C)C)CC2)cn1`, the INHIBITION was -52.2%. With `N#Cc1ccc(NC(=O)N2CCCCC2CN2CCCC2=O)cc1` (stereo not given) the figure was 44.9%.

For `COCCNC(=O)c1c(-n2cnnn2)sc2c1CCCC2`, the INHIBITION came to -6.42%. As for `O=S(=O)(N1CCN(CC2CC2)CC1)N1CCCC1c1ccco1` (stereo not given), the INHIBITION was 31.9%.

For `CCc1noc(Cn2c(=O)c3c(C(F)(F)F)cc(C)nc3n2C)n1`, the INHIBITION is given as -7.93%.

With `Cc1nc(CN2CC[C@H]3[C@@H]2CCC(=O)N3c2cnn(C)c2)cs1`, the INHIBITION was found to be -20.1%.

Regarding `Cc1nc(CN2CCCC(N(C)Cc3c(C)noc3C)C2)no1` (stereo not given), the INHIBITION is 58%. With `COC(=O)c1cccc(CNC(=O)CCC(F)(F)F)c1`, the INHIBITION is reported as 4.68%. Turning to `O=C(C1CCCC1)N1CCC(C(O)c2ccc(F)cc2)CC1` (stereo not given), the INHIBITION was 31.7%. For the molecule `Cc1n[nH]c(C)c1CN(C)C(C(=O)O)c1ccc2c(c1)OCO2` (stereo not given), the INHIBITION was 11.2%. Regarding `CSc1ccccc1C(=O)NCCCN1CCc2ccccc2C1`, the INHIBITION is given as 5.03%. For the molecule `Cc1nc(NC2CCS(=O)(=O)CC2)cc(C2CCCNC2)n1` (stereo not given), the INHIBITION worked out at 62.2%.

Turning to `CS(=O)(=O)NCc1cnc2n1CCN(Cc1cccnc1)CC2`, the INHIBITION is reported as 15.4%. Take `N#CC1CCCN(S(=O)(=O)c2ccc(C(=O)NCC(F)F)cc2)C1` (stereo not given): the INHIBITION is 49.2%. For `Cc1nc(C2CCCN2C(=O)c2csc3c2CCCC3)no1` (stereo not given), the INHIBITION is given as 15.3%. In the case of `CCC1C(=O)NCCN1c1cc(C)ncn1` (stereo not given), the INHIBITION is listed as 26.8%.

For the molecule `Cc1ccc(Oc2ncccc2C(=O)O)c(C)c1`, the INHIBITION stood at -16.2%. In the case of `O=C(CN1CCC[C@H]1C(=O)O)NCCOc1cccc(Cl)c1`, the INHIBITION came to 16.1%.

Take `CSC1(CNC(=O)NCc2sccc2C)CCOCC1`: the INHIBITION is on record as 30.4%. Regarding `CC(C)Sc1ncccc1C(=O)NCc1ccc(O)cc1`, the INHIBITION is listed as 60.7%. With `Cn1cccc1CNC(=O)CCCc1nnc2ccccn12` the figure was -23.7%; with `N#Cc1cc(NC(=O)c2cc[nH]n2)ccc1N1CCC(O)CC1`, 9.65%. With `O=C(NCc1nnc2n1CCCCC2)N1CCC2(CCCCC2)C1`, the INHIBITION was 47.9%. Turning to `Cc1cc(C2CCCN(CC(=O)N3CCCc4ccccc43)C2)n[nH]1` (stereo not given), the INHIBITION was determined as 19.9%. For the molecule `CCN(Cc1cnn(C)c1)C[C@H]1CC[C@@H](Cc2cccc(C#N)c2)O1`, the INHIBITION stood at -15.7%.

As for `CC(C)Nc1nc(C(=O)Nc2ccccn2)cs1`, the INHIBITION is recorded as -42.1%. Take `c1ccc(OCc2n[nH]c3c2CN(CC2CC2)C3)nc1`: the INHIBITION turned out to be -23.3%.

In the case of `CC(Cn1cncn1)NCCN1CCc2ccccc2C1` (stereo not given), the INHIBITION is reported as 45.1%. `CCCn1cc(-c2ccnc(NC3CCc4ccccc43)n2)c(C)n1` (stereo not given): the INHIBITION stood at 82.2%. For the molecule `CC(C)N1[C@H](Cn2cncn2)C[C@@H]2CN(c3ncccn3)CC[C@@H]21`, the INHIBITION worked out at 20.1%. In the case of `Clc1ccc(COCC2CCN(Cc3ccccn3)CC2)cc1`, the INHIBITION is listed as 62.3%. For the molecule `Cc1ccccc1OCCC(=O)OC(C)C(=O)Nc1sccc1C(N)=O` (stereo not given), the INHIBITION is 45.1%. `Cc1nc(N2CCN(C(=O)CC3CCCC3)CC2)c2cnn(C)c2n1`: the INHIBITION is listed as 0.0944%. As to `O=C(O)c1c(-c2cncnc2)ncc2c1CCN(CC1CCOC1)C2` (stereo not given), the INHIBITION was found to be 43%.

For `CN(C)S(=O)(=O)N1CC[C@]2(C[C@H](OCc3ccncc3)CO2)C1`, the INHIBITION stood at 57.1%.

Take `O=S(=O)(Cc1ccccc1)c1nnc(N2CCCC2)s1`: the INHIBITION is listed as 53.8%. Then `Nc1nccnc1C(=O)NC1CCN(Cc2ccccc2)C1` (stereo not given), with -14.5%; and `CSc1nnc(C2CCN(C(=O)N3CCOCC3)CC2)n1C(C)C`, with 40.85%.

`Cc1nc(N2CCN(C(=O)C3CCCC3)CC2)c2c(n1)c(C)nn2C`: the INHIBITION is listed as 35.8%. Take `CCCC(=O)N(CC)C(c1cccnc1)c1ccc2c(c1)CCO2` (stereo not given): the INHIBITION stood at 29.4%. As for `CC(=O)N1CCC(c2nccnc2C)CC1`, the INHIBITION is -16.1%. Then `O=C(c1ccncc1)N1CCOC2(CCCN(c3nncs3)C2)C1` (stereo not given), with 58.4%. Then `O=C(O)[C@@H]1CN(C2CCCCC2)C[C@H]1C1CC1`, with 9.34%; and `Cc1cnc(C)c(N2CCCC(C/C=C/c3ccccc3)(C(=O)O)C2)n1` (stereo not given), with 27.9%. Consider `Cc1ccc(C(=O)N2CCc3nc4c(C)csc4c(=O)n3CC2)cn1`, for which the INHIBITION is 57.5%. Consider `CCN1CCOC(CNCc2ccccc2OCc2cccnc2)C1` (stereo not given), for which the INHIBITION is -46.55%. Regarding `CC(C)c1noc(CN2CCN(C(=O)c3ccc(F)cc3)CC2)n1`, the INHIBITION was 16.8%. Turning to `CN1CCN(C(=O)[C@@H]2CN(C)C[C@]23COc2ccc(F)cc2C3=O)CC1`, the INHIBITION was 24.2%. As to `Cc1ccc(N2CC[C@@H]3[C@@H]2CCN3C(=O)Cc2ccccc2)nn1`, the INHIBITION was 69.3%. On to `c1ccc(N2CCCC3(CCN(Cc4cccs4)C3)C2)nc1` (stereo not given), for which the INHIBITION was 44.9%.

As for `Cc1ccc(-c2nc(CN3CC(n4nc(C)cc4C)C3)no2)cc1`, the INHIBITION is given as 1.86%. As to `Cc1cc(CC(C)NC(=O)COc2ccc(F)cc2F)[nH]n1` (stereo not given), the INHIBITION is given as 40.6%. Turning to `CC(C)c1nc2c(n1C)CCN(Cc1nc(-c3ccsc3)no1)C2`, the INHIBITION is on record as 47.6%. Turning to `Cc1cccc(N2CC[C@@H]3[C@@H](CO[C@H]3CNC(=O)c3ccco3)C2)n1`, the INHIBITION amounted to -44.2%. `c1csc(CN2CCC3(COCCN(CC4CC4)C3)C2)n1` (stereo not given): the INHIBITION was -23.3%. For `Cc1ccccc1C(=O)NC[C@@H]1CCN(C(=O)C2(O)CCCC2)C[C@H]1O`, the INHIBITION came out at 69.3%.

Regarding `Cc1ccc(N2CC[C@@H]3[C@@H]2CCN3Cc2ccsc2)nn1`, the INHIBITION amounted to 51.2%.

With `COCc1nc2ncc3c(=O)n(-c4cccc(OC)c4)ccc3n2n1`, the INHIBITION came to 16.1%. `O=C(CC1CCCCC1)NC1CCCc2nc(N3CCOCC3)ncc21` (stereo not given): the INHIBITION is reported as 25.6%. Regarding `COCc1noc(C2(c3ccc(F)cc3)CC2)n1`, the INHIBITION is 11.6%. Then `CC1CCN(c2ccc(NC(=O)CCn3cccn3)cc2)CC1`, with 11.3%; and `COC(CNC(=O)C1CCCC1)c1ccc(C)s1` (stereo not given), with 24.7%; and `Cc1ncsc1C(=O)NC1CCN(CCC(N)=O)CC1`, with 24%. For `NC(=O)CN1CC(O)c2ccccc2S1(=O)=O` (stereo not given), the INHIBITION amounted to 37.4%. For `Cc1nsc(C(=O)NCCc2cccs2)n1`, the INHIBITION is listed as -12.1%. Take `Cn1cc(CN2CCC[C@]3(C[C@H](Oc4ccccn4)CO3)C2)cn1`: the INHIBITION turned out to be 46.4%. Then `Cc1cc(C(=O)N2CCCC3(C=Cc4ccccc4O3)CC2)cc(=O)[nH]1` (stereo not given), with -155%; and `Cn1ccnc1CN1CCc2ncnc(N3CCCC3)c2CC1`, with -78.5%.
